Source: PubChem BioAssay AID1159580 (chemical genetic matrix, 2015)
Screen size: about 5,500 compounds; about 2,000 (36%) were called active. Another 18% or so got no clear call; they are omitted. Rule as the data show it: active = normalized growth mostly below about 0.91 (no sharp cut-off); inconclusive = no clear call, values can overlap the other calls; inactive = mostly above about 0.92. This is one part of the list.

Test: chemical genetic growth profiling, strain panel (AID 1159580);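 also: tested at 20 µM; growth read once vehicle control cultures reached saturation at 30 °C; 1 = growth at the plate median or of vehicle wells; lower values mean less growth of the strain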
Details: growth OD

Measured: normalized growth

COc1c(OC)c2occc2c2oc(=O)ccc12
active: S. cerevisiae deletion strains, locus YKR001C, strain vps1, hits give low values 0.644 | S. cerevisiae deletion strains, locus YLR371W, strain rom2, hits give low values 0.816 | S. cerevisiae deletion strains, locus YLR418C, strain cdc73, hits give low values 0.754 | S. cerevisiae deletion strains, locus YNL307C, strain MCK1, hits give low values 0.859 | S. cerevisiae deletion strains, locus YOR184W, strain ser1, hits give low values 0.859
inactive: S. cerevisiae deletion strains, locus YJR066W, strain TOR1, hits give low values 0.929 | S. cerevisiae deletion strains, locus YKL009W, strain mrt4, hits give low values 0.957 | S. cerevisiae deletion strains, locus YKL068W, hits give low values 0.978 | S. cerevisiae deletion strains, locus YKL085W, strain MDH1 (second series), hits give low values 0.97 | S. cerevisiae deletion strains, locus YKL085W, strain MDH1, hits give low values 0.97 | S. cerevisiae deletion strains, locus YKL160W, strain elf1, hits give low values 0.942 | S. cerevisiae deletion strains, locus YKL190W, strain CNB1, hits give low values 0.965 | S. cerevisiae deletion strains, locus YKR026C, strain gcn3, hits give low values 0.967 | S. cerevisiae deletion strains, locus YKR091W, strain srl3, hits give low values 0.985 | S. cerevisiae deletion strains, locus YLL001W, strain dnm1, hits give low values 0.993 | S. cerevisiae deletion strains, locus YLL026W, hits give low values 0.991 | S. cerevisiae deletion strains, locus YLL041C, strain sdh2, hits give low values 0.975 | S. cerevisiae deletion strains, locus YLR027C, strain aat2, hits give low values 0.964 | S. cerevisiae deletion strains, locus YLR039C, strain RIC1, hits give low values 0.68 | S. cerevisiae deletion strains, locus YLR058C, strain SHM2, hits give low values 0.96 | S. cerevisiae deletion strains, locus YLR102C, strain apc9, hits give low values 0.983 | S. cerevisiae deletion strains, locus YLR113W, strain HOG1, hits give low values 0.958 | S. cerevisiae deletion strains, locus YLR221C, strain rsa3, hits give low values 0.952 | S. cerevisiae deletion strains, locus YLR258W, strain gsy2, hits give low values 0.988 | S. cerevisiae deletion strains, locus YLR262C, strain YPT6 (second series), hits give low values 0.939 | S. cerevisiae deletion strains, locus YLR262C, strain YPT6, hits give low values 0.79 | S. cerevisiae deletion strains, locus YLR268W, strain sec22, hits give low values 0.927 | S. cerevisiae deletion strains, locus YLR320W, strain mms22, hits give low values 0.895 | S. cerevisiae deletion strains, locus YLR330W, strain CHS5, hits give low values 0.939 | S. cerevisiae deletion strains, locus YLR342W, strain FKS1 (second series), hits give low values 0.95 | S. cerevisiae deletion strains, locus YLR342W, strain FKS1, hits give low values 0.992 | S. cerevisiae deletion strains, locus YLR357W, strain rsc2, hits give low values 1.01 | S. cerevisiae deletion strains, locus YLR370C, strain arc18, hits give low values 0.982 | S. cerevisiae deletion strains, locus YLR384C, strain iki3, hits give low values 0.991 | S. cerevisiae deletion strains, locus YML016C, strain PPZ1, hits give low values 0.936 | S. cerevisiae deletion strains, locus YML032C, strain rad52, hits give low values 0.915 | S. cerevisiae deletion strains, locus YML120C, strain ndi1, hits give low values 0.948 | S. cerevisiae deletion strains, locus YML124C, strain tub3, hits give low values 0.968 | S. cerevisiae deletion strains, locus YMR058W, strain fet3, hits give low values 0.971 | S. cerevisiae deletion strains, locus YMR078C, strain ctf18, hits give low values 0.955 | S. cerevisiae deletion strains, locus YMR125W, strain sto1, hits give low values 1.01 | S. cerevisiae deletion strains, locus YMR129W, hits give low values 0.986 | S. cerevisiae deletion strains, locus YMR205C, strain PFK2, hits give low values 0.987 | S. cerevisiae deletion strains, locus YMR223W, strain ubp8, hits give low values 0.933 | S. cerevisiae deletion strains, locus YMR231W, strain pep5, hits give low values 0.987 | S. cerevisiae deletion strains, locus YMR263W, strain SAP30, hits give low values 0.916 | S. cerevisiae deletion strains, locus YMR307W, strain GAS1, hits give low values 0.816 | S. cerevisiae deletion strains, locus YNL067W, strain RPL9B, hits give low values 0.941 | S. cerevisiae deletion strains, locus YNL071W, strain lat1, hits give low values 0.929 | S. cerevisiae deletion strains, locus YNL183C, strain NPR1, hits give low values 0.921 | S. cerevisiae deletion strains, locus YNL209W, strain ssb2, hits give low values 0.976 | S. cerevisiae deletion strains, locus YNL233W, strain BNI4, hits give low values 0.872 | S. cerevisiae deletion strains, locus YNL248C, strain rpa49, hits give low values 0.906 | S. cerevisiae deletion strains, locus YNL250W, strain rad50, hits give low values 0.989 | S. cerevisiae deletion strains, locus YNL271C, strain bni1, hits give low values 0.965 | S. cerevisiae deletion strains, locus YNL298W, strain CLA4, hits give low values 0.95 | S. cerevisiae deletion strains, locus YNL322C, strain KRE1 (second series), hits give low values 0.986 | S. cerevisiae deletion strains, locus YNL322C, strain KRE1, hits give low values 0.973 | S. cerevisiae deletion strains, locus YNR049C, strain mso1, hits give low values 0.985 | S. cerevisiae deletion strains, locus YNR052C, strain pop2, hits give low values 0.948 | S. cerevisiae deletion strains, locus YOL012C, strain htz1 0.5 | S. cerevisiae deletion strains, locus YOL147C, strain pex11, hits give low values 0.958 | S. cerevisiae deletion strains, locus YOR001W, strain rrp6, hits give low values 0.936 | S. cerevisiae deletion strains, locus YOR061W, strain CKA2, hits give low values 0.962 | S. cerevisiae deletion strains, locus YOR069W, strain VPS5, hits give low values 0.968 | S. cerevisiae deletion strains, locus YOR070C, strain gyp1, hits give low values 0.977 | S. cerevisiae deletion strains, locus YOR080W, strain dia2, hits give low values 0.98 | S. cerevisiae deletion strains, locus YOR083W, strain WHI5, hits give low values 0.908 | S. cerevisiae deletion strains, locus YOR106W, strain vam3, hits give low values 0.946 | S. cerevisiae deletion strains, locus YOR136W, strain idh2, hits give low values 0.995 | S. cerevisiae deletion strains, locus YOR144C, strain elg1, hits give low values 0.954 | S. cerevisiae deletion strains, locus YOR231W, strain MKK1, hits give low values 0.956 | S. cerevisiae deletion strains, locus YOR265W, strain rbl2, hits give low values 0.985 | S. cerevisiae deletion strains, locus YOR270C, strain vph1, hits give low values 0.857 | S. cerevisiae deletion strains, locus YOR290C, strain snf2, hits give low values 0.944 | S. cerevisiae deletion strains, locus YOR316C, strain cot1, hits give low values 0.985 | S. cerevisiae deletion strains, locus YPL051W, strain arl3, hits give low values 0.933 | S. cerevisiae deletion strains, locus YPL055C, strain LGE1, hits give low values 0.87 | S. cerevisiae deletion strains, locus YPL078C, strain atp4, hits give low values 0.932 | S. cerevisiae deletion strains, locus YPL106C, strain sse1, hits give low values 0.94 | S. cerevisiae deletion strains, locus YPL240C, strain hsp82, hits give low values 0.958 | S. cerevisiae deletion strains, locus YPL241C, strain CIN2, hits give low values 0.941 | S. cerevisiae deletion strains, locus YPL256C, strain CLN2, hits give low values 0.973 | S. cerevisiae deletion strains, locus YPR119W, strain clb2, hits give low values 0.98 | S. cerevisiae deletion strains, locus YPR141C, strain kar3, hits give low values 0.985 | S. cerevisiae deletion strains, locus YPR163C, strain tif3, hits give low values 0.917 | S. cerevisiae deletion strains, locus YPR167C, strain met16, hits give low values 0.96 | S. cerevisiae deletion strains, strain wtn01, hits give low values 0.957 | S. cerevisiae strains, strain wild type, hits give low values 0.967
